In all, about 5,500 compounds went through this assay and about 2,000 (36%) were called active. Roughly 18% stayed inconclusive and do not appear here. Cut-off read from the data, not from the text of the source: active = normalized growth mostly below about 0.91 (no sharp cut-off); inconclusive = no clear call, values can overlap the other calls; inactive = mostly above about 0.92. The list shows a part of the results.
Experiment: chemical genetic growth profiling, strain panel (AID 1159580);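 note: tested at 20 µM; growth read once vehicle control cultures reached saturation at 30 °C; 1 = growth at the plate median or of vehicle wells; lower values mean less growth of the strain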
Conditions: growth OD

Measured: normalized growth

NCCC(O)C(=O)NC1CC(N)C(OC2OC(CN)C(O)C(O)C2N)C(OC2OC(CO)C(O)C2O)C1O (stereo unspecified)
inactive: S. cerevisiae deletion strains, locus YAL013W, strain DEP1, active compounds read low 1.04 | S. cerevisiae deletion strains, locus YBR021W, strain FUR4, active compounds read low 0.976 | S. cerevisiae deletion strains, locus YBR229C, strain ROT2, active compounds read low 1 | S. cerevisiae deletion strains, locus YCL029C, strain bik1, active compounds read low 0.994 | S. cerevisiae deletion strains, locus YDL035C, strain GPR1, active compounds read low 0.993 | S. cerevisiae deletion strains, locus YDL074C, strain BRE1, active compounds read low 1.03 | S. cerevisiae deletion strains, locus YDL101C, strain DUN1, active compounds read low 1 | S. cerevisiae deletion strains, locus YDL134C, strain PPH21, active compounds read low 0.999 | S. cerevisiae deletion strains, locus YDL185W, strain tfp1, active compounds read low 0.979 | S. cerevisiae deletion strains, locus YDL192W, strain arf1, active compounds read low 1 | S. cerevisiae deletion strains, locus YDR101C, strain arx1, active compounds read low 1 | S. cerevisiae deletion strains, locus YDR150W, strain NUM1, active compounds read low 0.999 | S. cerevisiae deletion strains, locus YDR162C, strain NBP2, active compounds read low 1.01 | S. cerevisiae deletion strains, locus YDR318W, strain mcm21, active compounds read low 0.992 | S. cerevisiae deletion strains, locus YDR388W, active compounds read low 0.998 | S. cerevisiae deletion strains, locus YDR502C, strain sam2, active compounds read low 1 | S. cerevisiae deletion strains, locus YEL061C, strain CIN8, active compounds read low 1 | S. cerevisiae deletion strains, locus YER110C, active compounds read low 0.988 | S. cerevisiae deletion strains, locus YER155C, strain BEM2, active compounds read low 0.993 | S. cerevisiae deletion strains, locus YER167W, strain BCK2, active compounds read low 0.978 | S. cerevisiae deletion strains, locus YGL078C, strain dbp3, active compounds read low 0.999 | S. cerevisiae deletion strains, locus YGL086W, strain mad1, active compounds read low 0.989 | S. cerevisiae deletion strains, locus YGL248W, strain PDE1, active compounds read low 0.994 | S. cerevisiae deletion strains, locus YGR078C, strain PAC10, active compounds read low 1.01 | S. cerevisiae deletion strains, locus YGR135W, strain pre9, active compounds read low 1.02 | S. cerevisiae deletion strains, locus YGR229C, strain SMI1, active compounds read low 1.02 | S. cerevisiae deletion strains, locus YGR252W, strain gcn5, active compounds read low 0.994 | S. cerevisiae deletion strains, locus YHR030C, strain SLT2, active compounds read low 0.983 | S. cerevisiae deletion strains, locus YHR079C, strain IRE1 (second series), active compounds read low 0.99 | S. cerevisiae deletion strains, locus YHR094C, strain hxt1, active compounds read low 0.989 | S. cerevisiae deletion strains, locus YHR129C, strain ARP1, active compounds read low 0.992 | S. cerevisiae deletion strains, locus YHR200W, strain rpn10, active compounds read low 0.994 | S. cerevisiae deletion strains, locus YIL066C, strain RNR3, active compounds read low 0.999 | S. cerevisiae deletion strains, locus YIL073C, strain SPO22, active compounds read low 0.9 | S. cerevisiae deletion strains, locus YIL125W, strain kgd1, active compounds read low 0.995 | S. cerevisiae deletion strains, locus YIR030C, strain dcg1, active compounds read low 0.993 | S. cerevisiae deletion strains, locus YJL095W, strain BCK1, active compounds read low 1.06 | S. cerevisiae deletion strains, locus YJL134W, strain LCB3, active compounds read low 0.989 | S. cerevisiae deletion strains, locus YJL168C, strain set2, active compounds read low 0.991 | S. cerevisiae deletion strains, locus YJL187C, strain SWE1 (second series), active compounds read low 0.994 | S. cerevisiae deletion strains, locus YJR043C, strain POL32, active compounds read low 1.04 | S. cerevisiae deletion strains, locus YJR075W, strain HOC1, active compounds read low 1.02 | S. cerevisiae deletion strains, locus YKL009W, strain mrt4, active compounds read low 0.978 | S. cerevisiae deletion strains, locus YKL068W, active compounds read low 0.987 | S. cerevisiae deletion strains, locus YKL085W, strain MDH1 (second series), active compounds read low 0.972 | S. cerevisiae deletion strains, locus YKL085W, strain MDH1, active compounds read low 0.972 | S. cerevisiae deletion strains, locus YKL190W, strain CNB1, active compounds read low 0.99 | S. cerevisiae deletion strains, locus YKR001C, strain vps1, active compounds read low 1 | S. cerevisiae deletion strains, locus YLR039C, strain RIC1, active compounds read low 1.02 | S. cerevisiae deletion strains, locus YLR058C, strain SHM2, active compounds read low 0.986 | S. cerevisiae deletion strains, locus YLR102C, strain apc9, active compounds read low 0.989 | S. cerevisiae deletion strains, locus YLR262C, strain YPT6, active compounds read low 0.985 | S. cerevisiae deletion strains, locus YLR268W, strain sec22, active compounds read low 1.02 | S. cerevisiae deletion strains, locus YLR330W, strain CHS5, active compounds read low 0.981 | S. cerevisiae deletion strains, locus YLR342W, strain FKS1 (second series), active compounds read low 0.968 | S. cerevisiae deletion strains, locus YLR371W, strain rom2, active compounds read low 0.978 | S. cerevisiae deletion strains, locus YLR418C, strain cdc73, active compounds read low 1.02 | S. cerevisiae deletion strains, locus YML016C, strain PPZ1, active compounds read low 0.991 | S. cerevisiae deletion strains, locus YML032C, strain rad52, active compounds read low 0.998 | S. cerevisiae deletion strains, locus YML124C, strain tub3, active compounds read low 1 | S. cerevisiae deletion strains, locus YMR078C, strain ctf18, active compounds read low 0.997 | S. cerevisiae deletion strains, locus YMR223W, strain ubp8, active compounds read low 0.995 | S. cerevisiae deletion strains, locus YMR263W, strain SAP30, active compounds read low 1.01 | S. cerevisiae deletion strains, locus YMR307W, strain GAS1, active compounds read low 0.99 | S. cerevisiae deletion strains, locus YNL067W, strain RPL9B, active compounds read low 1.03 | S. cerevisiae deletion strains, locus YNL128W, strain TEP1, active compounds read low 1.02 | S. cerevisiae deletion strains, locus YNL153C, strain GIM3, active compounds read low 1.01 | S. cerevisiae deletion strains, locus YNL233W, strain BNI4, active compounds read low 1 | S. cerevisiae deletion strains, locus YNL250W, strain rad50, active compounds read low 0.991 | S. cerevisiae deletion strains, locus YNL271C, strain bni1, active compounds read low 0.983 | S. cerevisiae deletion strains, locus YNL298W, strain CLA4, active compounds read low 1.01 | S. cerevisiae deletion strains, locus YNL307C, strain MCK1, active compounds read low 0.997 | S. cerevisiae deletion strains, locus YNL322C, strain KRE1, active compounds read low 0.997 | S. cerevisiae deletion strains, locus YNR052C, strain pop2, active compounds read low 0.994 | S. cerevisiae deletion strains, locus YOL006C, strain TOP1, active compounds read low 1.05 | S. cerevisiae deletion strains, locus YOL012C, strain htz1 0.88 | S. cerevisiae deletion strains, locus YOL147C, strain pex11, active compounds read low 0.994 | S. cerevisiae deletion strains, locus YOR061W, strain CKA2, active compounds read low 0.999 | S. cerevisiae deletion strains, locus YOR069W, strain VPS5, active compounds read low 1.01 | S. cerevisiae deletion strains, locus YOR136W, strain idh2, active compounds read low 0.993 | S. cerevisiae deletion strains, locus YOR144C, strain elg1, active compounds read low 0.995 | S. cerevisiae deletion strains, locus YOR184W, strain ser1, active compounds read low 0.982 | S. cerevisiae deletion strains, locus YOR316C, strain cot1, active compounds read low 0.987 | S. cerevisiae deletion strains, locus YPL055C, strain LGE1, active compounds read low 1.04 | S. cerevisiae deletion strains, locus YPL241C, strain CIN2, active compounds read low 1.01 | S. cerevisiae deletion strains, locus YPR119W, strain clb2, active compounds read low 0.993 | S. cerevisiae deletion strains, locus YPR141C, strain kar3, active compounds read low 0.992 | S. cerevisiae deletion strains, locus YPR163C, strain tif3, active compounds read low 1 | S. cerevisiae deletion strains, locus YPR167C, strain met16, active compounds read low 0.994 | S. cerevisiae deletion strains, strain wtn01, active compounds read low 0.993 | S. cerevisiae strains, strain wild type, active compounds read low 0.992

Reference: PubChem BioAssay AID1159580 (chemical genetic matrix, 2015)
